Assay results as given in PubChem BioAssay (EPA / NIEHS).
Inconclusive results are not listed. Calls of active or inactive are those of the source. The calls were made as follows: active = hit-call score of the fitted dose curve at least 0.9, where 1 is the maximum; inconclusive = response in the unintended direction; inactive = score below 0.9.

The compounds below were run against Androgen receptor (Homo sapiens) (UniProt P10275) (assay: ATG_AR_TRANS: Attagene TRANS-FACTORIAL HepG2 Assay for human Androgen Receptor (AR) (AID 2282973)). Details: HepG2 Attagene TRANS-FACTORIAL AR reporter transcription.
Androgen receptor (Homo sapiens), sequence (P10275 whole entry, looked up, the tested form may be a part): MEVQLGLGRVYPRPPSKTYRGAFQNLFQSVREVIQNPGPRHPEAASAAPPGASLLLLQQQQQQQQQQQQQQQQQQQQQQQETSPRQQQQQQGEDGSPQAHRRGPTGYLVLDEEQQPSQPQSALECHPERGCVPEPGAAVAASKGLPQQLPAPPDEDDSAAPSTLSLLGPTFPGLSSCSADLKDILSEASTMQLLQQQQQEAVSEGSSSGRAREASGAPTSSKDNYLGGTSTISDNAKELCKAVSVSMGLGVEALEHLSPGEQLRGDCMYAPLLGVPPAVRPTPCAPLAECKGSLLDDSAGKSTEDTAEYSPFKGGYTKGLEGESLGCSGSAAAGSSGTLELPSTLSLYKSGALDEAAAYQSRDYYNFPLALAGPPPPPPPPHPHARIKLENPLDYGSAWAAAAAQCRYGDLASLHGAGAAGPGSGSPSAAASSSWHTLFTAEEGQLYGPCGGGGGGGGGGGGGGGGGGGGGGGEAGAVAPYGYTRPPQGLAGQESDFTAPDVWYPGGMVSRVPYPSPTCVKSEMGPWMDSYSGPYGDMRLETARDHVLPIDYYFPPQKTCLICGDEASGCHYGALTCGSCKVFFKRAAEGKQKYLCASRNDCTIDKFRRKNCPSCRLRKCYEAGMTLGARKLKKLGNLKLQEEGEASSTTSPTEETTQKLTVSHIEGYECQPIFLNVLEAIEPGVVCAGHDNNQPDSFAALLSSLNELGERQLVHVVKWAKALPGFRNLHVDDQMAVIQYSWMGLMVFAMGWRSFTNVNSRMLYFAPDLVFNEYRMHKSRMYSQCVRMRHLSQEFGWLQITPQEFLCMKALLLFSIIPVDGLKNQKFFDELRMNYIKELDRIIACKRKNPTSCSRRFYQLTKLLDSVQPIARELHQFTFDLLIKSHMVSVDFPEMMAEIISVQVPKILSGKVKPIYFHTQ
Summary of the method: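 HepG2 cells transiently transfected with AR-Gal4 chimera and GAL4-UAS reporter units; chemical exposure 24 h. Reporter mRNA quantified by RT-PCR with fluorescent labelling and capillary electrophoresis; gain-of-signal fitted against DMSO.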

Structure (SMILES)	outcome
COc1ccc(O)cc1	inactive
Cc1ccc(C)c(O)c1C	inactive
C[C@H]1C[C@@H]2[C@H]([C@@H](O)C[C@@]3(C)[C@H]2CC[C@]3(O)C(=O)CO)[C@@]2(C)C=CC(=O)C=C12	inactive
[Cl][Bi]([Cl])([c]1ccccc1)([c]1ccccc1)[c]1ccccc1	inactive
O=C(O)c1cc(Cl)cc([N+](=O)[O-])c1Cl	inactive
Nc1cc(Cl)c(-c2cc(Cl)c(N)cc2Cl)cc1Cl	inactive
O=C(O)c1cccc(Cl)n1	inactive
N=C1C=CC(=C(c2ccc(N)cc2)c2ccc(N)cc2)C=C1	inactive
CCCCCCCCCc1ccc(OCCO)cc1	inactive
CC=CCO	inactive
O=CC(F)(F)C(F)(F)C(F)(F)C(F)F	inactive
CCCCC(CC)COC(=O)/C=C/c1ccc(OC)cc1 (stereo not given)	inactive
CC(C)(C)c1cc(CCC(=O)NCCCCCCNC(=O)CCc2cc(C(C)(C)C)c(O)c(C(C)(C)C)c2)cc(C(C)(C)C)c1O	inactive
CC(Oc1cc(Cl)ccc1Cl)C(=O)O (stereo not given)	inactive
N#CCCOCCC#N	inactive
Nc1nc2ccc([N+](=O)[O-])cc2s1	inactive
COC(=O)c1cccc(C)c1S(=O)(=O)NC(=O)Nc1nc(OCC(F)(F)F)nc(N(C)C)n1	inactive
CCCCCCCOC(=O)c1ccccc1C(=O)OCCCCCCC	inactive
CC(=O)CC(C)(C)O	inactive
COC(OC(C)=O)c1ccccc1 (stereo not given)	inactive

Structure (SMILES)	outcome
O=c1cc(-c2ccccc2)oc2ccc3ccccc3c12	inactive
CCCCCCCCCCCCCC(=O)OCC(O)CO (stereo not given)	inactive
c1ccc2[nH]ccc2c1	inactive
CN(C)CCOc1ccc(/C(=C(/CCCl)c2ccccc2)c2ccccc2)cc1	inactive
O=C(Cl)C(F)(F)C(F)(F)C(F)(F)C(F)(F)C(F)(F)C(F)(F)C(F)(F)F	inactive
Cc1cc(C)c(S(=O)(=O)O)cc1N=Nc1cc(S(=O)(=O)O)c2ccccc2c1O	inactive
COCc1c(C(C)C)nc(C(C)C)c(/C=C/[C@@H](O)C[C@@H](O)CC(=O)O)c1-c1ccc(F)cc1	inactive
C=C(C)[C@H]1CC=C(C)C(=O)C1	inactive
COc1cc(/C=C/C(=O)CC(=O)/C=C/c2ccc(O)c(OC)c2)ccc1O	inactive
FC(F)(F)C1(F)C(F)(F)C(F)(F)C(F)(F)C1(F)F	inactive
CC1(C)COCN1	inactive
C=CC(=O)OCCN(CC)CC	inactive
CCOC(OCC)C(=O)c1ccccc1	inactive
Cc1ccc(C)c(OCCCC(C)(C)C(=O)O)c1	inactive
NNC(=O)c1cccc(C(=O)NN)c1	inactive
Clc1ccc2c(Cl)ccnc2c1	inactive
NCC(F)(F)C(F)(F)C(F)(F)C(F)(F)C(F)(F)C(F)(F)C(F)(F)C(F)(F)F	inactive
CC(=O)O[C@@H]1CC2CCC1(C)C2(C)C (stereo not given in full)	inactive
CC(=O)C=O	inactive
O=C(C=C(O)C(F)(F)F)C(F)(F)F	inactive
